Lassa entry inh = qHTS for Inhibitors of binding or entry into cells for Lassa Virus | Lassa virus pseudotype entry inhibition, cell reporter | Potency, µM (doses to about 37.9 µM), hits mostly inhibitors | 300,000 compounds, 1.2% hits | AID 540256, 2011; calls by dose curve; tested in HEK293 cells; note: nearly all actives have a fitted effect of over 50% in size
SARS PLP yeast = qHTS of Yeast-based Assay for SARS-CoV PLP; S. cerevisiae expressing SARS-CoV PLpro, growth rescue; Potency, µM (titrated, usually from 32.9 µM), actives largely listed as activators; 330,000 compounds, 0.19% hits; calls by dose curve; note: nearly all actives have a fitted effect of over 55% in size
MARV entry inh = qHTS for inhibitors of binding or entry into cells for Marburg Virus; Marburg virus pseudotyped entry inhibition, cell reporter; Potency, µM (series often up to 37.8 µM), most hits filed as inhibitors; 300,000 compounds, 1.8% hits; calls by dose curve; tested in HEK293 cells
HCV inhibitor = qHTS Assay for Inhibitors of Hepatitis C Virus (HCV) | Huh7.5.1 HCVcc-Cre infection, luciferase reporter, 44 h | Potency, µM (titrated, usually from 41.8 µM), most hits filed as inhibitors | 340,000 compounds, 3.4% hits; active = well fitted inhibition curve with a large enough effect; inconclusive = small, poorly fitted or top-dose-only effect, or another doubt; inactive = no such curve, though single readings can be large or run the other way
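Compounds are dispensed onto cells plated 4 h earlier at 1,000 per well, with HCVcc-Cre virus (about 0.5 moi) added next. Following 44 h of culture, luminescent signal is measured for 15 sec after 15 min with substrate at room temperature.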
HCMV inh = qHTS Assay for inhibitors of the human cytomegalovirus (HCMV) | HFF cells, HCMV-luciferase reporter, 72 h; active compounds read low | activity change, negative = inhibition, % at 57.5 µM | 410,000 compounds, 4.5% hits; in the data active = activity change below about -60%; inconclusive = no clear call, values can overlap the other calls; inactive = above about -39%
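Luciferase read-out from HCMV-luciferase-infected HFFs (MOI 1 PFU/cell) 72 h post infection at 37C; compounds added after 16 h cell attachment; activity normalized between buffer-only basal and Salinomycin (10uM) inhibitor controls.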
FMDV inh = High Throughput Screening for Foot and Mouth Disease Virus Antivirals; 410,000 compounds, 1.2% hits; FMDV antiviral cell-based qHTS; Potency, µM (series often up to 57.9 µM), usual class: inhibitors; AID 1159524, 2015; calls by dose curve; tested in HEK293T cells; note: read-out not given here; nearly all actives have a fitted effect of over 45% in size
Numbers stand for hits. Only some compounds are listed: those with a hit (about 8% of all), similar ones and a draw of the others.

What do the screens show for `CC(C)Cn1c(=O)c2sccc2n2c(CCCC(=O)NC3CCCCC3)nnc12`?
Lassa entry inh: inactive; HCMV inh: inconclusive; FMDV inh: inactive

Results for COC(=O)C1CCCCN1Cc1ccc2c(c1)CN(Cc1cn[nH]c1-c1ccc(F)cc1)CCO2 (stereo not given) ?
FMDV inh: inactive

What do the screens show for `CCc1ccc(NC(=O)C(=O)NCCc2sc3nc(-c4ccc(OC)cc4)nn3c2C)cc1`?
Lassa entry inh: inactive; HCMV inh: -64; FMDV inh: inactive

What do the screens show for `Cc1nc2n(c(=O)c1CCN1CCC(c3noc4cc(F)ccc34)CC1)CCCC2`?
SARS PLP yeast: inactive; MARV entry inh: 11µM; HCV inhibitor: inconclusive; HCMV inh: inactive; FMDV inh: inactive

How did CCN(CC)S(=O)(=O)c1cc(NC(=O)COC(=O)c2c(C)noc2C)ccc1C do in these assays?
SARS PLP yeast: inactive; HCV inhibitor: 14µM; HCMV inh: inactive; FMDV inh: inactive

What do the screens show for `COc1cccc(C(C[N+](=O)[O-])c2c(C)[nH]n(-c3ccccc3)c2=O)c1` (stereo not given)?
Lassa entry inh: inactive; SARS PLP yeast: inactive; MARV entry inh: inactive; HCV inhibitor: inactive; HCMV inh: inactive; FMDV inh: inactive

Results for O=C(O)c1ccc(N/N=C/c2ccc(OC(=O)c3cccc(Cl)c3)cc2)cc1 ?
SARS PLP yeast: inactive; HCV inhibitor: inactive; HCMV inh: -64.1; FMDV inh: 20µM

How did Cc1cc(C(=O)Nc2ccccc2-c2nc(CNC(=O)c3cc4ccccc4cn3)c(C)o2)c(C)o1 do in these assays?
FMDV inh: inactive

Results for CC(=O)c1cccc(N=Nc2c(C)[nH]c3ccccc23)c1 ?
Lassa entry inh: inactive; SARS PLP yeast: inactive; MARV entry inh: inactive; HCV inhibitor: inconclusive; HCMV inh: inactive; FMDV inh: inactive

Results for COc1ccc2[nH]c(C)c(C(=O)CN3C[C@@H](C)O[C@@H](C)C3)c2c1 ?
MARV entry inh: inactive

Results for Cc1ccccc1Cn1cnc2c(NS(C)(=O)=O)c(C)c(C)cc21 ?
Lassa entry inh: inactive; SARS PLP yeast: inactive; MARV entry inh: inactive; HCV inhibitor: inconclusive; HCMV inh: inactive; FMDV inh: inconclusive

Results for O=c1[nH]c(/C(Cl)=C/c2cc(Cl)ccc2O)nc2cc(Cl)ccc12 ?
Lassa entry inh: inactive; SARS PLP yeast: inactive; MARV entry inh: inactive; HCV inhibitor: inactive; HCMV inh: -70; FMDV inh: inconclusive

What do the screens show for `CC(C)c1ccc(NC(=O)CN2C(=O)c3cccc4cccc2c34)cc1`?
Lassa entry inh: inactive; HCMV inh: inactive; FMDV inh: inactive

What do the screens show for `CN1C(=O)c2ccccc2Sc2ccc(NC(=O)NCc3ccc(Cl)cc3)cc21`?
Lassa entry inh: inactive; MARV entry inh: inconclusive; HCMV inh: -89.3; FMDV inh: inconclusive

What do the screens show for `COc1ccccc1CCNC(=O)C(=O)NCC1OCCN1S(=O)(=O)c1ccc(OC)c(OC)c1` (stereo not given)?
SARS PLP yeast: inactive; HCV inhibitor: inactive; HCMV inh: inactive; FMDV inh: inactive

What do the screens show for `CCOc1ccc(C2=Nn3c(nnc3-c3ccccc3OC)SC2)cc1`?
Lassa entry inh: 0.023µM; SARS PLP yeast: inactive; MARV entry inh: 0.29µM; HCV inhibitor: inconclusive; HCMV inh: -94; FMDV inh: inactive

How did Cc1cc(C)n(CC(=O)NNC(=O)c2cccc(C(F)(F)F)c2)n1 do in these assays?
SARS PLP yeast: inactive; HCV inhibitor: inactive; HCMV inh: inconclusive; FMDV inh: inactive

Results for CCc1nnc(SCC(=O)Nc2ccc(OC)c(OC)c2)c2cc3occc3n12 ?
Lassa entry inh: inconclusive; HCMV inh: inactive; FMDV inh: inconclusive

Results for Cc1nc2sc(C(c3cccs3)N3CCN(c4cccc(Cl)c4)CC3)c(O)n2n1 (stereo not given) ?
SARS PLP yeast: inactive; HCV inhibitor: inactive; HCMV inh: -61.9; FMDV inh: inactive

What do the screens show for `O=C(c1ccc2c(=O)n(-c3ccccc3)c(=S)[nH]c2c1)N1CCCCC1`?
Lassa entry inh: inconclusive; SARS PLP yeast: inactive; MARV entry inh: inconclusive; HCV inhibitor: inconclusive; HCMV inh: -92; FMDV inh: inconclusive

Results for CC(=O)OC(C)(C)/C=C/C(=O)[C@](C)(O)[C@H]1[C@H](O)C[C@@]2(C)[C@@H]3CC=C4[C@H](C[C@H](O)C(=O)C4(C)C)[C@]3(C)C(=O)C[C@]12C ?
Lassa entry inh: 0.29µM; SARS PLP yeast: inconclusive; MARV entry inh: inconclusive; HCV inhibitor: inactive; FMDV inh: 18µM

How did C=C[C@H](N)CCC(=O)O do in these assays?
MARV entry inh: inconclusive; FMDV inh: inactive

Results for Cc1csc2c(N3CCN(C(=O)Nc4ccccc4)CC3)ncnc12 ?
Lassa entry inh: inactive; SARS PLP yeast: inactive; MARV entry inh: inconclusive; HCV inhibitor: inconclusive; HCMV inh: inconclusive; FMDV inh: 22.4µM

What do the screens show for `CC1CCc2onc(C(=O)N3CCN(c4ccc(Cl)cc4)CC3)c2C1` (stereo not given)?
Lassa entry inh: inactive; HCMV inh: -74; FMDV inh: inactive

How did O=C(NC1CCSc2ccccc21)c1c(F)cccc1Cl (stereo not given) do in these assays?
Lassa entry inh: inactive; SARS PLP yeast: inactive; MARV entry inh: inactive; HCV inhibitor: inactive; HCMV inh: inactive; FMDV inh: inactive

What do the screens show for `CC(CCc1ccc(O)cc1)NCCC(c1ccccc1)c1ccccc1` (stereo not given)?
Lassa entry inh: inconclusive; SARS PLP yeast: inactive; MARV entry inh: 7.08µM; HCV inhibitor: 14.1µM; HCMV inh: inactive; FMDV inh: inactive

What do the screens show for `Cc1ccc(N=Nc2ccc(O)cc2)c(Br)c1`?
Lassa entry inh: 10µM; SARS PLP yeast: inactive; MARV entry inh: inconclusive; HCV inhibitor: inactive; HCMV inh: inactive; FMDV inh: inactive

What do the screens show for `CC1(C)CC(N=Cc2c(O)n(Cc3ccc4c(c3)OCO4)c(=O)c3ccccc23)CC(C)(C)N1`?
Lassa entry inh: inconclusive; SARS PLP yeast: inactive; MARV entry inh: inconclusive; HCV inhibitor: 11.2µM; HCMV inh: inactive; FMDV inh: inactive

What do the screens show for `COC(=O)C1=C(c2cccc(OCc3ccccc3)c2)C[C@@H]2CC[C@H]1N2C(=O)NCc1ccc(N(C)C)cc1`?
SARS PLP yeast: inactive; HCV inhibitor: 12.6µM; HCMV inh: inactive; FMDV inh: inactive

Assay outcomes as filed in PubChem.
